# Reference: PubChem BioAssay
# Active and inactive are the calls of the source.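 How the source made its calls, unless noted: active means compounds killing one labelled cell type while sparing the other, by normalised counts and ratio limits, not self-fluorescent; inactive means the rest.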
# Test: modulation of C. elegans fzo-1 (AID 1259413; call rule not given here;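 further: fzo-1 mutant C. elegans worms in liquid wells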)
# Settings: C. elegans fzo-1 modulator screen, mean read-out; stronger effect = higher value
row,Compound,mean signal
1,Cc1cccc(C)c1NC(=O)C1CCCCN1C (configuration not stated),253 (inactive)
2,CCCCC(=O)N(Cc1ccc(-c2ccccc2-c2nn[nH]n2)cc1)[C@H](C(=O)O)C(C)C,250 (inactive)
3,Nc1ncnc2c1ncn2[C@@H]1O[C@H](CO)[C@@H](O)[C@@H]1O,237 (inactive)

# Test: differential killing of epithelial or mesenchymal cells, primary screen, imaging, PC-3E GFP, TEM4-18 mCherry, co-culture (AID 1345086);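 further: normalised mesenchymal count divided by normalised epithelial count so high means epithelial killing; cells exposed to compound for 72 h before imaging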
# Settings: imaging cell counts, at 1 µM, actives lie on both sides, counts scaled to control wells, 1 = unselective
row,Compound,red/green cell ratio (normalised)
1,CNCCC(Oc1ccc(C(F)(F)F)cc1)c1ccccc1 (configuration not stated),1 (inactive)
2,COc1ccc(/C=C/C(=O)Nc2ccccc2C(=O)O)cc1OC,0.8 (inactive)
3,COC(=O)[C@H](c1ccccc1Cl)N1CCc2sccc2C1,1.19 (inactive)
4,CC(C)NCC(O)COc1cccc2ccccc12 (configuration not stated),1.4 (inactive)
5,O=[N+]([O-])c1cccc2cn[nH]c12,0.79 (inactive)
6,CS(=O)(=O)c1ccc(C2=C(c3ccccc3)C(=O)OC2)cc1,0.98 (inactive)
7,Cc1occc(=O)c1O,0.9 (inactive)
8,CN(C)c1nc(N(C)C)nc(N(C)C)n1,1.11 (inactive)
9,COc1ccc(-c2cc(=O)c3c(OC)c(OC)c(OC)c(OC)c3o2)cc1OC,1.15 (inactive)
10,C[N+]1(C)CCCC(OC(=O)C(O)(c2ccccc2)c2ccccc2)C1 (configuration not stated),1.05 (inactive)
11,CC1=C(/C=C/C(C)=C/C=C/C(C)=C\C(=O)O)C(C)(C)CCC1,1.29 (inactive)
12,CCc1ccc(CCOc2ccc(CC3SC(=O)NC3=O)cc2)nc1 (configuration not stated),1.07 (inactive)
13,CC(C(=O)O)c1ccc(-c2ccccc2)c(F)c1 (configuration not stated),1.1 (inactive)
14,CC[C@H]1OC(=O)[C@H](C)[C@@H](O[C@H]2C[C@@](C)(OC)[C@@H](O)[C@H](C)O2)[C@H](C)[C@@H](O[C@@H]2O[C@H](C)C[C@H](N(C)C)[C@H]2O)[C@](C)(OC)C[C@@H](C)C(=O)[C@H](C)[C@@H](O)[C@]1(C)O,0.75 (inactive)
15,C[C@H]1COc2c(N3CCN(C)CC3)c(F)cc3c(=O)c(C(=O)O)cn1c23,1.01 (inactive)
16,CC(C)NCC(O)COc1ccc(CC(N)=O)cc1 (configuration not stated),0.99 (inactive)
17,Cc1cccc(C)c1NC(=O)C1CCCCN1C (configuration not stated),1.21 (inactive)
18,CCCCC(=O)N(Cc1ccc(-c2ccccc2-c2nn[nH]n2)cc1)[C@H](C(=O)O)C(C)C,1.14 (inactive)
19,Nc1ncnc2c1ncn2[C@@H]1O[C@H](CO)[C@@H](O)[C@@H]1O,0.96 (inactive)
